Inconclusive results are not listed. Activity calls are given as the source filed them. Unless noted, calls come from the whole dose curve; as a rule, active = well fitted curve in the direction sought with a large enough effect in the repeat runs; inconclusive = weak or mixed curves; inactive = no such curve, though single readings can be large; an effect the other way counts as inactive or inconclusive.
Assays:
[1] = qHTS RealTime-Glo MT Cell Viability Assay in HepG2 cells - 24 hour (AID 1224867); note: nearly all actives have a fitted effect of over 50% in size
Outline: (§1)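 HepG2 suspension premixed with RealTime-Glo reagents is plated at 600 cells per well and left 5 h at 37 C/5% CO2. Compounds in DMSO then go in, and bioluminescence reflecting viable cell number is recorded over 40 h.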

[2] = qHTS RealTime-Glo MT Cell Viability Assay in HEK293 cells - 32 hour (AID 1224868); note: top concentration of the series differs between compounds; nearly all actives have a fitted effect of over 50% in size
Outline: (§2)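 Reads taken at 0, 8, 16, 24, 32 and 40 h from the same wells. HEK293 cells (600/well) carried RealTime-Glo reagents from seeding, with compound added after a 5 h settle at 37 C.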

[3] = A CellTox Green Cytotoxicity Assay to monitor cytotoxicity in HEK293 cells - 0 hour (AID 1224869); note: nearly all actives have a fitted effect of over 50% in size
Outline: (§3)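 Tox21 screen in HEK293: membrane-impermeant cyanine dye fluoresces on binding dead-cell DNA; compound pinned 5 h post-seeding, plates held at 37 C, signal read repeatedly through 40 h.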

[4] = qHTS RealTime-Glo MT Cell Viability Assay in HepG2 cells - 40 hour (AID 1224870); note: nearly all actives have a fitted effect of over 50% in size
Outline: (§4)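 Real-time viability: cells seeded at 600 per well together with NanoLuc and cell-permeant prosubstrate, compounds added after 5 h incubation. Luminescence tracked at 0, 8, 16, 24, 32 and 40 h of exposure.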

[5] = A CellTox Green Cytotoxicity Assay to monitor cytotoxicity in HEK293 cells - 40 hour (AID 1224871); note: nearly all actives have a fitted effect of over 45% in size
Outline: as §3

[6] = qHTS RealTime-Glo MT Cell Viability Assay in HEK293 cells - 16 hour (AID 1224872)
Outline: as §2

[7] = qHTS RealTime-Glo MT Cell Viability Assay in HepG2 cells - 8 hour (AID 1224873); note: nearly all actives have a fitted effect of over 55% in size
Outline: as §4

[8] = qHTS RealTime-Glo MT Cell Viability Assay in HEK293 cells - 40 hour (AID 1224874); details: RealTime-Glo luminescence; max response: stronger effect = lower value; note: nearly all actives have a fitted effect of over 50% in size
Outline: (§5)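 HEK293 + NanoLuc + prosubstrate, 600 cells/well; 5 h, 37 C/5% CO2; compound 23 nL in DMSO by pintool; 37 C; luminescence read at 0, 8, 16, 24, 32 and 40 h time points.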

[9] = A CellTox Green Cytotoxicity Assay to monitor cytotoxicity in HEK293 cells - 24 hour (AID 1224875); note: series mostly up to about 77 µM; nearly all actives have a fitted effect of over 45% in size
Outline: as §3

[10] = A CellTox Green Cytotoxicity Assay to monitor cytotoxicity in HepG2 cells - 16 hour (AID 1224876); note: nearly all actives have a fitted effect of over 45% in size
Outline: (§6)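 Measurements at 0, 8, 16, 24, 32 and 40 h of treatment captured CellTox Green fluorescence in HepG2 cells that had been co-plated with reagent and preincubated 5 h at 37 C/5% CO2.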

[11] = qHTS RealTime-Glo MT Cell Viability Assay in HepG2 cells - 32 hour (AID 1224877); note: nearly all actives have a fitted effect of over 55% in size
Outline: as §1

[12] = A CellTox Green Cytotoxicity Assay to monitor cytotoxicity in HepG2 cells - 24 hour (AID 1224878); note: nearly all actives have a fitted effect of over 45% in size
Outline: as §6

[13] = A CellTox Green Cytotoxicity Assay to monitor cytotoxicity in HepG2 cells - 40 hour (AID 1224879); note: nearly all actives have a fitted effect of over 40% in size
Outline: as §6

[14] = qHTS RealTime-Glo MT Cell Viability Assay in HEK293 cells - 0 hour (AID 1224880)
Outline: as §5

[15] = A CellTox Green Cytotoxicity Assay to monitor cytotoxicity in HEK293 cells - 32 hour (AID 1224881); note: nearly all actives have a fitted effect of over 40% in size
Outline: as §3

[16] = A CellTox Green Cytotoxicity Assay to monitor cytotoxicity in HepG2 cells - 0 hour (AID 1224882); note: nearly all actives have a fitted effect of over 35% in size
Outline: as §6

[17] = A CellTox Green Cytotoxicity Assay to monitor cytotoxicity in HepG2 cells - 32 hour (AID 1224883); note: nearly all actives have a fitted effect of over 50% in size
Outline: as §6

[18] = A CellTox Green Cytotoxicity Assay to monitor cytotoxicity in HEK293 cells - 8 hour (AID 1224884); note: nearly all actives have a fitted effect of over 35% in size
Outline: as §3

[19] = qHTS RealTime-Glo MT Cell Viability Assay in HepG2 cells - 16 hour (AID 1224885); note: nearly all actives have a fitted effect of over 50% in size
Outline: as §1

[20] = qHTS assay to identify small molecule agonists of the estrogen related receptor (ERR) signaling pathway from Tox21 library (AID 1224849; calls by dose curve; note: nearly all actives have a fitted effect of over 15% in size)
Outline: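 Tox21 compounds tested for ERR agonism in an NTP reporter cell line: 18 h treatment at 37 C, then ONE-Glo luminescence.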
% is set by controls: 0 for no effect and ±100 for the full control effect.

CCCCC(CC)COC(=O)c1ccccc1 (configuration not stated)
inactive: outcome [1] | Potency [2] | Potency [3] | outcome [4] | Potency [5] | Potency [6] | outcome [7] | max response [8] 3.3% | Potency [9] | Potency [10] | outcome [11] | Potency [12] | Potency [13] | outcome [14] | Potency [15] | Potency [16] | Potency [17] | Potency [18] | outcome [19]

CC1(N)CCC(C(C)(C)N)CC1 (configuration not stated)
inactive: outcome [1] | Potency [2] | Potency [3] | outcome [4] | Potency [5] | Potency [6] | outcome [7] | max response [8] -1.45% | Potency [9] | Potency [10] | outcome [11] | Potency [12] | Potency [13] | outcome [14] | Potency [15] | Potency [16] | Potency [17] | Potency [18] | outcome [19]

Cc1cccc(Nc2ccncc2S(=O)(=O)NC(=O)NC(C)C)c1
inactive: outcome [20] | Potency [2] | Potency [3] | outcome [4] | Potency [5] | Potency [6] | outcome [7] | max response [8] -1.39% | Potency [9] | Potency [10] | outcome [11] | Potency [12] | Potency [13] | outcome [14] | Potency [15] | Potency [16] | Potency [17] | outcome [19]

OC[C@@H](O)[C@H](O)[C@@H](O)[C@@H](O)CO
inactive: outcome [20] | Potency [2] | Potency [3] | Potency [5] | Potency [6] | outcome [7] | max response [8] 0.901% | Potency [9] | Potency [10] | outcome [11] | Potency [12] | Potency [13] | outcome [14] | Potency [15] | Potency [16] | Potency [17] | Potency [18] | outcome [19]

CCCCOC(=O)C(C)OC(=O)CCC (configuration not stated)
inactive: outcome [20] | Potency [2] | Potency [3] | outcome [4] | Potency [5] | Potency [6] | outcome [7] | max response [8] 13% | Potency [10] | outcome [11] | Potency [12] | Potency [13] | outcome [14] | Potency [15] | Potency [17] | Potency [18] | outcome [19]

C1=CCC(c2ccccc2)CC1 (configuration not stated)
inactive: outcome [20] | Potency [2] | Potency [3] | outcome [4] | Potency [5] | Potency [6] | outcome [7] | max response [8] 4.33% | Potency [9] | Potency [10] | outcome [11] | Potency [12] | Potency [13] | outcome [14] | Potency [15] | Potency [17] | outcome [19]

BrC/C=C/CBr
inactive: activity change, negative = cytotoxicity [1] 3.48% [at 15.8 µM] | activity change, negative = cytotoxic [2] -0.679% [at 15.8 µM] | cytotoxicity [3] 0.203% [at 15.8 µM] | activity change, negative = cytotoxic [4] -1.8% [at 15.8 µM] | cytotoxicity increase [5] 1.51% [at 15.8 µM] | activity change, negative = cytotoxicity [6] 1.42% [at 15.8 µM] | viability change, negative = cytotoxic [7] 2.32% [at 15.8 µM] | max response [8] -1.67% | activity change [9] 2.67% [at 15.8 µM, stronger effect = higher value] | cytotoxicity increase [10] -13.9% [at 15.8 µM] | activity change, negative = cytotoxic [11] -0.147% [at 15.8 µM] | cytotoxicity [12] -16.1% [at 15.8 µM] | cytotoxicity increase [13] -17.2% [at 15.8 µM] | activity change, negative = cytotoxicity [14] -1.92% [at 15.8 µM] | cytotoxicity increase [15] -1.01% [at 15.8 µM] | cytotoxicity [16] -11.8% [at 15.8 µM] | cytotoxicity increase [17] -16.5% [at 15.8 µM] | cytotoxicity increase [18] 1.66% [at 15.8 µM] | activity change, negative = cytotoxic [19] 4.65% [at 15.8 µM]

COc1cc([N+](=O)[O-])ccc1N
inactive: outcome [1] | Potency [2] | Potency [3] | outcome [4] | Potency [5] | Potency [6] | outcome [7] | max response [8] -15.5% | Potency [9] | Potency [10] | outcome [11] | Potency [12] | Potency [13] | outcome [14] | Potency [15] | Potency [16] | Potency [17] | Potency [18] | outcome [19]

CO/N=C(/C(=O)N[C@@H]1C(=O)N2C(C(=O)O)=C(Cn3nnc(C)n3)CS[C@H]12)c1csc(N)n1
inactive: outcome [1] | Potency [2] | Potency [3] | outcome [4] | Potency [5] | Potency [6] | outcome [7] | max response [8] 1.17% | Potency [9] | Potency [10] | outcome [11] | Potency [12] | Potency [13] | outcome [14] | Potency [15] | Potency [16] | Potency [17] | Potency [18] | outcome [19]

CCOC(=O)C(C)(C)C
inactive: outcome [1] | Potency [2] | Potency [3] | outcome [4] | Potency [5] | Potency [6] | outcome [7] | max response [8] -0.816% | Potency [9] | Potency [10] | outcome [11] | Potency [12] | Potency [13] | outcome [14] | Potency [15] | Potency [16] | Potency [17] | Potency [18] | outcome [19]

NS(=O)(=O)c1ccc(Cl)c(S(N)(=O)=O)c1
inactive: outcome [1] | Potency [2] | Potency [3] | outcome [4] | Potency [5] | Potency [6] | outcome [7] | max response [8] 13.4% | Potency [9] | Potency [10] | outcome [11] | Potency [12] | Potency [13] | outcome [14] | Potency [15] | Potency [16] | Potency [17] | Potency [18] | outcome [19]

OCCCCCCCl
inactive: outcome [1] | Potency [2] | Potency [3] | outcome [4] | Potency [5] | Potency [6] | outcome [7] | max response [8] -5.21% | Potency [9] | Potency [10] | outcome [11] | Potency [12] | Potency [13] | outcome [14] | Potency [15] | Potency [16] | Potency [17] | Potency [18] | outcome [19]

— PubChem BioAssay (Tox21)
